Source: PubChem BioAssay
Only some compounds are listed: those with a hit (about 4.9% of all), similar ones and a draw of the others.
Calb FLC – C. albicans growth modulation with fluconazole | growth inhibition, % (concentration not given with the values) | C. albicans CaCi-2 (fluconazole-resistant clinical isolate) + fluconazole, Alamar Blue growth, 48 h | 300,000 tested, 0.57% active;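 active means growth inhibition above about 58% in most replicates, limit read from the data, passing the limit was not always enough; inconclusive means exactly half the replicates above a set limit; inactive means most replicates below a set limit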;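 further: all wells also contain fluconazole at 8 µg/ml as a sub-toxic cotreatment; 0% = median of DMSO wells and 100% = median of geldanamycin control wells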
PP1 counter – blocks human PP1-alpha phosphatase, a PP5 counter-screen. 320,000 tested, 0.9% active. purified PP1alpha, OMFP fluorescence. inhibition, % at 6.7 µM. P62136;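 active means inhibition above the mean inhibition of all tested compounds plus 3 SD, computed separately for each screening campaign, cut at about 15% in these data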
Beta apoptosis – beta cell apoptosis inhibition; 300,000 tested, 0.8% active; INS-1E cytokine-induced death, ATP luminescence, 48 h; percent of positive-control rescue, neutral wells zero; protection from apoptosis, % (no concentration beside the values);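 active means Every replicate reaches about 75%, or at least half do and their mean reaches it too, limit read from the data; inconclusive means At least half of replicates reach the limit but their mean does not; inactive means Under half of replicates reach the limit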;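 further: 0% = cytokine-treated negative control wells and 100% = positive control rescue; higher means more ATP so stronger rescue from cytokine killing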
PP5 inh – blocks human protein phosphatase 5 activity; purified PP5c, OMFP substrate fluorescence; inhibition, % at 6.7 µM; 320,000 tested, 0.18% active; AID 1987;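 active means inhibition above the campaign's mean inhibition across all tested compounds plus 3 SD, cut at about 9.5% in these data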;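 further: 0% = DMSO only and 100% = 100 µM cantharidin control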
Target sequence (P53041 whole entry, looked up): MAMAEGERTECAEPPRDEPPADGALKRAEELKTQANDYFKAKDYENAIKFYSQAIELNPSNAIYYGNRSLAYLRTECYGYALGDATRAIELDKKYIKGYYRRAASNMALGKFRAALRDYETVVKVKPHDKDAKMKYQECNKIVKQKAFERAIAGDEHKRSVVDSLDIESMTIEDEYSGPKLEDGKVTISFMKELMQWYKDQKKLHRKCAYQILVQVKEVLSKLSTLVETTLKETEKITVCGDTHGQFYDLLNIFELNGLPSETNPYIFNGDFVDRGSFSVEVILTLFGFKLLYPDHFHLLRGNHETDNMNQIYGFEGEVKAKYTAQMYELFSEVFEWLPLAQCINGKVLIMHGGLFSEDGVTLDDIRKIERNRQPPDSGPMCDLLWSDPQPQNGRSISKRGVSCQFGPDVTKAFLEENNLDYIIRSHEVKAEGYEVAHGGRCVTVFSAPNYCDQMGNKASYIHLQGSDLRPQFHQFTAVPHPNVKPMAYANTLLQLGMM
Mdm2-MdmX inh – disrupts the human Mdm2-MdmX interaction | SaOS-2 split-luciferase Mdm2/MdmX complementation, luminescence | AID 485346 | inhibition, % at 8 µM | 330,000 tested, 3% active;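 active means inhibition of at least 50% at 8 µM in the primary screen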
CSC inhib – cancer stem cell inhibition | cancer stem cell-like cells viability, luminescence | 300,000 tested, 1.1% active | inhibition, % at 7.5 µM; in the data active means inhibition above about 75%; inconclusive means no clear call, values can overlap the other calls; tested in HMLE shEcad cells
Mdm2-MdmX conf – confirmation of human Mdm2/MdmX interaction inhibitors | AID 489028 | inhibition, % at 8 µM | Mdm2-MdmX binding, luminescent assay | 10,000 tested, 55% active | shares compounds with Mdm2-MdmX inh; in the data active means inhibition above about 40%
FLuc counter – full-length luciferase inhibition in Mdm2/MdmX counter-screen; shares compounds with Mdm2-MdmX inh; SaOS-2 full-length luciferase counterscreen, luminescence; inhibition, % at 8 µM; 6,200 tested, 77% active;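 active means mean inhibition at 8 µM reaching about 37%, which flags the compound as non-specific, limit read from the data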;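 further: p53-null SaOS-2 cells with luciferase driven by a doxycycline-inducible promoter; compound on cells about two nights before reading with doxycycline added after day one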
Starred values were filed as active, the others as inactive.

What do the screens show for `O=[N+]([O-])c1cccc2c(S(=O)(=O)N3CCOCC3)cccc12`?
Calb FLC: 8; PP1 counter: -8; Beta apoptosis: -1; PP5 inh: 4; Mdm2-MdmX inh: 26; CSC inhib: -4

How did CC(=O)c1cccc(NC(=O)CSc2ccc(-c3ccccn3)nn2)c1 do in these assays?
Calb FLC: 2; PP1 counter: -1; Beta apoptosis: 3; PP5 inh: 4; Mdm2-MdmX inh: 37; CSC inhib: 3

How did CCn1c(=O)c([N+](=O)[O-])c(Cl)c2ccccc21 do in these assays?
Calb FLC: -4; PP1 counter: -1; Beta apoptosis: 77*; PP5 inh: 0; Mdm2-MdmX inh: 99*; CSC inhib: inconclusive; Mdm2-MdmX conf: 97*; FLuc counter: 55*

Results for CCOc1ccc(CNC(=O)C2CCN(c3nnc(C)c4c(C)n(-c5ccc(C)cc5)nc34)CC2)cc1 ?
Calb FLC: -15; PP1 counter: 10; Beta apoptosis: 24; PP5 inh: 5; Mdm2-MdmX inh: 87*; CSC inhib: 5; Mdm2-MdmX conf: 40*; FLuc counter: 40*

Results for COc1ccc(CCN(Cc2cccs2)S(=O)(=O)c2ccc(S(=O)(=O)N(C)C3CCCCC3)cc2)cc1OC ?
Calb FLC: -10; PP1 counter: 1; PP5 inh: 3; Mdm2-MdmX inh: 18; CSC inhib: -3

How did Clc1cccc(Nc2nc(N3CCOCC3)nc(N3CCOCC3)n2)c1 do in these assays?
Calb FLC: 1; PP1 counter: 4; Beta apoptosis: -6; PP5 inh: 3; Mdm2-MdmX inh: 37; CSC inhib: 5

How did CC(C)(C)/C(O)=C(/C#N)c1nc2ccccc2[nH]1 do in these assays?
Calb FLC: -5; PP1 counter: 3; Beta apoptosis: 14; PP5 inh: 5; Mdm2-MdmX inh: -9; CSC inhib: -15

What do the screens show for `CC(OC(=O)/C=C/c1ccc2ccccc2n1)C(=O)N(C)c1ccccc1` (stereo not drawn)?
PP1 counter: -5; Beta apoptosis: 2; PP5 inh: 0; Mdm2-MdmX inh: 65*; Mdm2-MdmX conf: 35; FLuc counter: 56*

What do the screens show for `CC(C)(C)N=Cc1c(O)ccc2oc3c(c12)CCCC3`?
Calb FLC: -7; PP1 counter: 1; Beta apoptosis: -10; PP5 inh: 0; Mdm2-MdmX inh: 16; CSC inhib: 15

What do the screens show for `COc1ccc(NS(=O)(=O)c2ccc(O)c(NS(=O)(=O)c3ccc(NC(C)=O)cc3)c2)cc1`?
Beta apoptosis: -5; Mdm2-MdmX inh: 7; CSC inhib: 10

How did CCOC(=O)[C@@H]1[C@H]2COc3ccc(Br)cc3[C@@H]2N2C(=O)N(c3ccc(Cl)cc3)C(=O)[C@@]12C do in these assays?
Beta apoptosis: -7; Mdm2-MdmX inh: 14; CSC inhib: -3

What do the screens show for `O=C(Nc1nc2ccccc2[nH]1)c1ccccc1F`?
Calb FLC: 24; PP1 counter: 1; Beta apoptosis: 89*; PP5 inh: -2; Mdm2-MdmX inh: 82*; CSC inhib: 124*; Mdm2-MdmX conf: 81*; FLuc counter: 38*

How did CC(=O)C12CCCCC1CC1[C@@H]3CC(C)C4=CC(=O)CC[C@]4(C)C3CC[C@@]12C (stereo partly drawn) do in these assays?
Calb FLC: -3; Mdm2-MdmX inh: 56*; Mdm2-MdmX conf: 6

Results for COc1ccc(-n2nc3c(N4CCC(C(=O)NCc5cccc(C)c5)CC4)nnc(C)c3c2C)cc1 ?
Calb FLC: 70; PP1 counter: 10; Beta apoptosis: 37; PP5 inh: 3; Mdm2-MdmX inh: 99*; CSC inhib: -15; Mdm2-MdmX conf: 45*; FLuc counter: 48*

Results for COc1ccc(Cc2nnc(NC(=O)C3CCN(C(=O)c4ccco4)CC3)s2)cc1 ?
Calb FLC: -2; PP1 counter: 0; Beta apoptosis: 4; PP5 inh: 0; Mdm2-MdmX inh: 9; CSC inhib: 7

How did CCOc1cc(/C=C(\C#N)c2nc3ccccc3[nH]2)ccc1OC(C)C(=O)O (stereo not drawn) do in these assays?
Calb FLC: -2; PP1 counter: -1; Beta apoptosis: -7; PP5 inh: 1; Mdm2-MdmX inh: 16; CSC inhib: -11

Results for Oc1c(CNc2ccccc2)cc(COCc2ccccc2)c2cccnc12 ?
Mdm2-MdmX inh: 70*; Mdm2-MdmX conf: 45*; FLuc counter: 79*

How did COc1ccc(NC(=S)NC(NC(=O)c2ccccc2Cl)C(Cl)(Cl)Cl)c([N+](=O)[O-])c1 (stereo not drawn) do in these assays?
Calb FLC: -11; PP1 counter: 0; Beta apoptosis: 9; PP5 inh: 3; Mdm2-MdmX inh: -30; CSC inhib: 29

What do the screens show for `O=S(=O)(Nc1ccc(F)cc1Cl)c1ccc(-c2cnc(C3CC3)o2)cc1`?
Calb FLC: -2; PP1 counter: 3; PP5 inh: 3; Mdm2-MdmX inh: 56*; Mdm2-MdmX conf: 61*; FLuc counter: 66*

How did O=C(Nc1ccc(N2CCOCC2)nc1)c1cccs1 do in these assays?
Calb FLC: -9; PP1 counter: 1; Beta apoptosis: -8; PP5 inh: -1; Mdm2-MdmX inh: -7; CSC inhib: 0

What do the screens show for `Cc1ccc(NC(=O)Nc2ccnc(-c3cccnc3)n2)cc1`?
Calb FLC: -9; PP1 counter: 0; Beta apoptosis: -19; PP5 inh: 4; Mdm2-MdmX inh: 76*; CSC inhib: 30; Mdm2-MdmX conf: 71*; FLuc counter: 68*

What do the screens show for `Cc1cc(Cl)ccc1OCCCC(=O)Nc1ccc(S(=O)(=O)Nc2ncccn2)cc1`?
Calb FLC: 4; PP1 counter: -1; Beta apoptosis: -1; PP5 inh: 0; Mdm2-MdmX inh: -6

What do the screens show for `Cc1cc(NC(c2cccnc2)c2ccc3cccnc3c2O)no1` (stereo not drawn)?
Calb FLC: -5; PP1 counter: -1; Beta apoptosis: 104*; PP5 inh: 4; Mdm2-MdmX inh: 74*; Mdm2-MdmX conf: 68*; FLuc counter: 40*

What do the screens show for `COc1cc([C@@H]2c3cc4c(cc3[C@@H](O)[C@H]3COC(=O)[C@H]23)OCO4)cc(OC)c1O[Si](C)(C)C(C)(C)C`?
Calb FLC: 6; PP1 counter: -1; Beta apoptosis: 1; PP5 inh: 5; Mdm2-MdmX inh: 71*; CSC inhib: 127*; Mdm2-MdmX conf: 37; FLuc counter: 81*

What do the screens show for `O=C(c1cccc(Cl)c1)c1nn(-c2ccccc2)c(=O)cc1C(F)(F)F`?
Calb FLC: 16; PP1 counter: 2; Beta apoptosis: 107*; PP5 inh: 5; Mdm2-MdmX inh: 77*; CSC inhib: 57; Mdm2-MdmX conf: 32

What do the screens show for `COc1ccc(-c2csc(NC(=O)c3ccccc3F)n2)cc1`?
Calb FLC: 4; PP1 counter: 1; Beta apoptosis: 1; PP5 inh: 1; Mdm2-MdmX inh: -22; CSC inhib: 4
